# Assay results taken from PubChem BioAssay (Tox21).
# “And” between values parts separate entries of the source, which are not always exact repeats. Identical values can stand only once. Records with an inconclusive call do not appear. Entries that show only a call come without a potency. More than one record can exist for a structure, and the calls need not agree. The source made the active and inactive calls. Unless noted, calls follow the shape of the full dose curve.
# Columns and labels:
# [1] = Nuclear factor erythroid 2-related factor 2/antioxidant responsive element (Nrf2/ARE) small molecule agonists: qHTS cell viability counter screen in human keratinocytes (AID 1919968; active = well fitted curve in the direction sought with a large enough effect in the repeat runs; an effect the other way counts as inactive or inconclusive; also: nearly all actives have a fitted effect of over 55% in size; also: potency is read from the fitted curve at half-maximal effect)
# Method in brief: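 Fluorescence read-out from CellTiter-Fluor after 1 h at 37 C. Wells held HaCaT-derived ARE-luciferase reporter cells (1,500/well) treated 23 h with DMSO-dissolved compounds. Run in the same wells as the luciferase agonist read.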
# [2] = biological target: Gonadotropin-releasing hormone receptor (Homo sapiens) (UniProt P30968); test: Human gonadotropin-releasing hormone receptor (GnRHR) small molecule agonists, calcium flux assay in GnRHR-HEK293 cells (AID 1920063); also: nearly all actives have a fitted effect of over 35% in size
# Sequence of Gonadotropin-releasing hormone receptor (Homo sapiens) (P30968 whole entry, looked up): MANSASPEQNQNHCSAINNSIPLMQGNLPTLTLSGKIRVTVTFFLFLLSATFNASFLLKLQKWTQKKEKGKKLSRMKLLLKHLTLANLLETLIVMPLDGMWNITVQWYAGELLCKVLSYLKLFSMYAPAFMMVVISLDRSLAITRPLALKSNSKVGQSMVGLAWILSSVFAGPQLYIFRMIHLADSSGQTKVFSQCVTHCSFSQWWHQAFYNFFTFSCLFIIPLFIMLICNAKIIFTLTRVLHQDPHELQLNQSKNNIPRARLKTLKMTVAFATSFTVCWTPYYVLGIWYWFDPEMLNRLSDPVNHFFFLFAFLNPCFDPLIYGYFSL
# Method in brief: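 Calcium-dye fluorescence, Ex/Em=480/540, recorded every 1 sec over 3 min after compound addition to GnRHR-HEK293 cells. Cells had been seeded 18 hours earlier and dye-loaded for 1 hour at 37 C. Fifteen concentrations, triplicates.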
# [3] = biological target: KiSS-1 receptor (Homo sapiens) (UniProt Q969F8); test: Human kisspeptin (KISS1R) small molecule agonists, calcium flux assay in KISS1R-HEK293 cells (AID 1920064; active = well fitted curve in the direction sought with a large enough effect in the repeat runs; an effect the other way counts as inactive or inconclusive)
# Sequence of KiSS-1 receptor (Homo sapiens) (Q969F8 whole entry, looked up): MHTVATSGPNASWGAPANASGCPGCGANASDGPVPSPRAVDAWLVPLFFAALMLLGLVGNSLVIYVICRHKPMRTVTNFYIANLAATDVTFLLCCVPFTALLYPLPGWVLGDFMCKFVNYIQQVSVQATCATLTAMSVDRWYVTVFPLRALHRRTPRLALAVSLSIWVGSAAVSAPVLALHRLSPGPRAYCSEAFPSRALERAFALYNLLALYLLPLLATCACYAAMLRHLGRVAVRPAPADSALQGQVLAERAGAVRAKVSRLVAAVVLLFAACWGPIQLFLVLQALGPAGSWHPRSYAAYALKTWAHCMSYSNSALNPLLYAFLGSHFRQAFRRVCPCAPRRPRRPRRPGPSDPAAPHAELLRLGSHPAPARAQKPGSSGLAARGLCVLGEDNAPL
# Method in brief: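 Calcium flux read-out: kinetic fluorescence at Ex/Em=480/540, 1 s intervals over 3 min, after pin-tool compound addition to dye-loaded KISS1R-HEK293 cells. Fifteen concentrations, triplicates.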
# [4] = G protein-coupled receptor (GPCR) small molecule agonists, calcium flux assay: HEK293 wild type cell line counter screen (AID 1920065)
# Method in brief: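 Agonist mode; 18 h seeding at 37 C, 1 h dye load at 37 C; compounds pinned from DMSO, ATP as positive control; kinetic fluorescence 480/540 nm, 3 min, 1 s reads; 15 concentrations, triplicate.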
# [5] = p53 small molecule agonists, cell-based qHTS assay with human liver microsomes: qHTS cell viability counter screen (AID 1963579); also: nearly all actives have a fitted effect of over 45% in size; also: potency is read from the fitted curve at half-maximal effect
# Method in brief: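 In this multiplexed counter screen, the reporter plates were subsequently treated with CellTiter-Glo so that cell viability, reflected by luminescence, could be recorded for p53RE-bla cells dosed 16 h with compounds under microsomal activation (HLM and NADPH).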
# [6] = p53 small molecule agonists, cell-based qHTS assay with rat liver microsomes: qHTS cell viability counter screen (AID 1963580); also: nearly all actives have a fitted effect of over 45% in size
# Method in brief: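 Counter screen for cytotoxicity under metabolic activation: rat liver microsomes and NADPH, 0.5 mg/mL final each, added with compounds to p53RE-bla HCT-116 cells; 16 h at 37 C, then ATP luminescence read.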
# [7] = p53 small molecule agonists, cell-based qHTS assay: qHTS cell viability counter screen (AID 1963581); also: nearly all actives have a fitted effect of over 45% in size; also: potency is read from the fitted curve at half-maximal effect
# Method in brief: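 Cytotoxicity read-out: ATP-based luminescence (CellTiter-Glo, 30 min RT) measured in the same wells as the p53 reporter assay, HCT-116 p53RE-bla cells, 16 h compound exposure at 37 C.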
# [8] = biological target: 5-hydroxytryptamine receptor 2A (Homo sapiens) (UniProt P28223); test: 5-hydroxytryptamine receptor 2A (HTR2A) small molecule antagonists, cell-based qHTS assay (AID 1963586); also: nearly all actives have a fitted effect of over 45% in size
# Sequence of 5-hydroxytryptamine receptor 2A (Homo sapiens) (P28223 whole entry, looked up): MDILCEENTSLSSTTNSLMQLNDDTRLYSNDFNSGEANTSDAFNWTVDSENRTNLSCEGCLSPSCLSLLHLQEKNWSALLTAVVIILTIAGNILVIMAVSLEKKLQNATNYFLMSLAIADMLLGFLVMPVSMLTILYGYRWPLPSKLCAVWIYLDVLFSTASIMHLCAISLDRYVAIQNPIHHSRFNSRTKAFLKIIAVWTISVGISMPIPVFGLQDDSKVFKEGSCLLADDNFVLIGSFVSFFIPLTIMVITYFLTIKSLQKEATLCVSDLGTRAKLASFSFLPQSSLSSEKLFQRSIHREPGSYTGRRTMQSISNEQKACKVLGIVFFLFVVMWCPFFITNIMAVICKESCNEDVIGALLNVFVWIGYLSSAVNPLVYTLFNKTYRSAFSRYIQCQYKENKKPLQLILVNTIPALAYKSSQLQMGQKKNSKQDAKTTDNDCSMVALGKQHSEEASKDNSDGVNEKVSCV
# Method in brief: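 CHO cells stably expressing human HTR2A were plated for 18 h at 37 C, then loaded with calcium dye for 1 h. Compounds were preincubated 5 min at room temperature before DOI (4 nM solution) was added. Kinetic fluorescence was read for 3 min.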
# [9] = biological target: 5-hydroxytryptamine receptor 2A (Homo sapiens) (UniProt P28223); test: 5-hydroxytryptamine receptor 2A (HTR2A) small molecule agonists, cell-based qHTS assay (AID 1963587); also: nearly all actives have a fitted effect of over 30% in size; also: potency is read from the fitted curve at half-maximal effect
# Method in brief: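 HTR2A-CHO cells, plated 18 h at 37 C/5% CO2, dye-loaded 1 h at 37 C; compounds in DMSO added by pin tool (agonist mode). Intracellular calcium flux read as kinetic fluorescence on FDSS over 2 min at 1 s intervals.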
# [10] = biological target: Muscarinic acetylcholine receptor M1 (Homo sapiens) (UniProt P11229); test: Cholinergic receptor muscarinic 1 (CHRM1) small molecule antagonists, cell-based qHTS assay (AID 1963588); also: nearly all actives have a fitted effect of over 40% in size; also: potency is read from the fitted curve at half-maximal effect
# Sequence of Muscarinic acetylcholine receptor M1 (Homo sapiens) (P11229 whole entry, looked up): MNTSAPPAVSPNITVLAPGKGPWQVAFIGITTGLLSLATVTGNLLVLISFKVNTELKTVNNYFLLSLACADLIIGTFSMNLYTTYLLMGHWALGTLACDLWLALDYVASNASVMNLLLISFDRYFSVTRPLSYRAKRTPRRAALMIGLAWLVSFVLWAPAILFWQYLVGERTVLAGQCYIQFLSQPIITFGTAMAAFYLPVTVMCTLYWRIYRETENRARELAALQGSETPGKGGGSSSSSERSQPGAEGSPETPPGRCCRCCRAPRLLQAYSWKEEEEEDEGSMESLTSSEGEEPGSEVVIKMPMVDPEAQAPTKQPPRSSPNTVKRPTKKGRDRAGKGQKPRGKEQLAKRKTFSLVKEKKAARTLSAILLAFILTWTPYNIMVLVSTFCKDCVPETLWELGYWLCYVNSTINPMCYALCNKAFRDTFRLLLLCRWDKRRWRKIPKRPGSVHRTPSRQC
# Method in brief: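 Compounds were tested at 15 concentrations in three independent runs. Dye-loaded CHRM1-CHO cells were exposed 5 min at room temperature before stimulation by acetylcholine added at 50nM. Intracellular calcium was read kinetically on FDSS for 3 min.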
# [11] = biological target: Muscarinic acetylcholine receptor M1 (Homo sapiens) (UniProt P11229); test: Cholinergic receptor muscarinic 1 (CHRM1) small molecule agonists, cell-based qHTS assay (AID 1963589); also: nearly all actives have a fitted effect of over 35% in size
# Method in brief: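 Calcium flux read-out: kinetic fluorescence at 1 sec intervals after pin-tool compound addition to dye-loaded CHRM1-CHO cells (human M1). Agonist mode; 15 concentrations tested in triplicate independent runs.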
# [12] = cAMP Responsive Elements (CRE) small molecule antagonists, cell-based qHTS assay (AID 1963591; active = well fitted inhibition curve with a large enough effect in the signal ratio in the repeat runs, not every such curve was filed as active; the % refers to the signal ratio)
# Method in brief: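 HEK293T CRE-bla; 18 h preincubation; compound pin-transfer; NKH477 0.25 uM final, 3 h, 37 C; LiveBLAzer FRET substrate 2 h RT.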
# [13] = biological target: Beta-2 adrenergic receptor (Homo sapiens) (UniProt P07550); test: Adrenergic beta2 receptor (ADRB2) small molecule agonists, cell-based qHTS assay (AID 1963593);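 also: CHO cells stably overexpressing human ADRB2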
# Sequence of Beta-2 adrenergic receptor (Homo sapiens) (P07550 whole entry, looked up): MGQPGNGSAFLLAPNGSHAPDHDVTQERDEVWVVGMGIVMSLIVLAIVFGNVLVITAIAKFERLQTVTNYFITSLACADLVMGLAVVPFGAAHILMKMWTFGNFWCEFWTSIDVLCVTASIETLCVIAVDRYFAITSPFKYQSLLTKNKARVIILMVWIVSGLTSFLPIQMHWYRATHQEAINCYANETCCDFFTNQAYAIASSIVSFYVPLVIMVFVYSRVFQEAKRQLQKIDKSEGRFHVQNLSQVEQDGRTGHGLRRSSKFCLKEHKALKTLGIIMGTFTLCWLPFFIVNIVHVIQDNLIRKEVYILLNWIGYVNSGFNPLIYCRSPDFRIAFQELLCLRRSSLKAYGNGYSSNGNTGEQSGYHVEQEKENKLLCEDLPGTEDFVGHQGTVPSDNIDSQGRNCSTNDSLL
# Method in brief: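 CHO cells stably over-expressing ADRB2 were plated overnight at 37C, then dosed with compounds plus a stimulation mix containing 100uM IBMX and 25uM Ro-20-1724 for 0.5hr at room temperature. cAMP was measured by HTRF competition, 1hr.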
# [14] = biological target: D(2) dopamine receptor (Homo sapiens) (UniProt P14416); test: Dopamine D2 receptor (DRD2) small molecule agonists, cell-based qHTS assay (AID 1963594); also: nearly all actives have a fitted effect of over 35% in size
# Sequence of D(2) dopamine receptor (Homo sapiens) (P14416 whole entry, looked up): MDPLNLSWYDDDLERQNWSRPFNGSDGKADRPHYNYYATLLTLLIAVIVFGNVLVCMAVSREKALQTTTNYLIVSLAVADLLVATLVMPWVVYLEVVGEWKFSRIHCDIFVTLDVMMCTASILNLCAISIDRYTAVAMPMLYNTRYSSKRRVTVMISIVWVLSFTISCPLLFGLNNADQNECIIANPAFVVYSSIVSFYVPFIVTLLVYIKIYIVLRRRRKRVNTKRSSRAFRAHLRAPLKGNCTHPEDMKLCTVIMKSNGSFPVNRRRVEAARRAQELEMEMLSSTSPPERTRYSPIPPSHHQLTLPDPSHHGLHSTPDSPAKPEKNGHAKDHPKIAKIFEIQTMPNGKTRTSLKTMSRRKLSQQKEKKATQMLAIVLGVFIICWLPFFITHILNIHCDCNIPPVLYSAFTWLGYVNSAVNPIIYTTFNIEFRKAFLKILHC
# Method in brief: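 HEK293 cells stably expressing DRD2 were cultured 24 h at 37 C, then given Ro20-1724 (0.1 mM final) and compounds for 10 min at room temperature. NKH477 (200nM) was then added for 30 min. cAMP was read by HTRF.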
# [15] = biological target: D(2) dopamine receptor (Homo sapiens) (UniProt P14416); test: Dopamine D2 receptor (DRD2) small molecule antagonists, cell-based qHTS assay (AID 1963595; active = well fitted inhibition curve with a large enough effect in the signal ratio in the repeat runs, with a control signal flat; the % refers to the signal ratio)
# Method in brief: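 HEK293 cells stably expressing DRD2 were preincubated with 0.1 mM Ro20-1724, then with compound for 10 min at room temperature. Cells were stimulated with 200 nM NKH477 plus 12 nM quinpirole for 30 min, and cAMP was read by HTRF.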
# [16] = p53 small molecule agonists, cell-based qHTS assay with human liver microsomes (AID 1963577);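 also: p53 response element beta-lactamase reporter cells with liver microsomes plus NADPH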
# Method in brief: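 16 h, 37 C exposure of p53RE-bla cells to compounds with human liver microsomes and NADPH (0.5 mg/mL final each); detection via LiveBLAzer mixture, 2 h dark at room temperature.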
# [17] = cAMP Responsive Elements (CRE) small molecule agonists, cell-based qHTS assay (AID 1963590)
# Method in brief: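 Beta-lactamase reporter readout: LiveBLAzer B/G FRET substrate, 2 h at room temperature, added after 3 h compound treatment of CRE-bla HEK 293T cells at 37 C/5% CO2.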
# [18] = biological target: Beta-2 adrenergic receptor (Homo sapiens) (UniProt P07550); test: Adrenergic beta2 receptor (ADRB2) small molecule antagonists, cell-based qHTS assay (AID 1963592); also: series mostly up to about 92 µM; nearly all actives have a fitted effect of over 50% in size
# Method in brief: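 Assay format: CHO-ADRB2 cells, 18-20hr seeding at 37C/5% CO2, then compound plus 1nM isoproterenol agonist mix for 0.5hr RT. Homogeneous time-resolved fluorescence cAMP detection after 1hr, expressed as 665/615 nm ratio.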
# [19] = p53 small molecule agonists, cell-based qHTS assay with rat liver microsomes (AID 1963578)
# Method in brief: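 With rat liver microsomes and NADPH present (0.5 mg/mL final each), p53RE-bla cells are treated with compound for 16 h at 37 C. LiveBLAzer detection mixture is then applied for 2 h at room temperature in the dark.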
# [20] = p53 small molecule agonists, cell-based qHTS assay (AID 1963582; active = well fitted activation curve with a large enough effect in the signal ratio in the repeat runs, not every such curve was filed as active; the % refers to the signal ratio)
# Method in brief: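 Fluorescence intensity read-out of a beta-lactamase reporter under a p53 response element. Cells were exposed to DMSO-dissolved compounds for 16 h at 37 C, then developed with FRET substrate for 2 h at RT.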
Structure (SMILES),Potency [1],Potency [2],Potency [3],Potency [4],Potency [5],Potency [6],Potency [7],Potency [8],Potency [9],Potency [10],Potency [11],Potency [12],Potency [13],Potency [14],Potency [15],Potency [16],Potency [17],Potency [18],Potency [19],Potency [20]
CCCCCCCCCCCCOS(=O)(=O)O,inactive,inactive,inactive,inactive,inactive,inactive,inactive,inactive,inactive and 55 µM (active) and 49 µM (active),inactive,inactive,inactive,inactive,inactive,inactive,–,–,–,–,–
c1ccc2c(c1)-c1cccc3cccc-2c13,inactive,inactive,inactive,inactive,inactive,inactive,inactive,inactive,inactive,inactive,–,inactive,–,inactive,inactive,inactive,inactive,inactive,–,–
CC(COc1ccc(Oc2ccccc2)cc1)Oc1ccccn1 (stereo not given),inactive,inactive,inactive,inactive,inactive,inactive,–,inactive,–,inactive,inactive,inactive,–,inactive,inactive,inactive,inactive,inactive,inactive,inactive
CCC(C)n1c(=O)[nH]c(C)c(Br)c1=O (stereo not given),inactive,inactive,inactive,inactive,inactive,–,inactive,inactive,–,inactive,inactive,inactive,inactive,–,inactive,inactive,inactive,–,inactive,inactive
CNc1cnn(-c2cccc(C(F)(F)F)c2)c(=O)c1Cl,inactive,inactive,inactive,inactive,inactive,–,inactive,inactive,inactive,inactive,inactive,inactive,inactive,inactive,inactive,inactive,–,inactive,inactive,inactive
Cl,inactive,inactive,inactive,inactive,inactive,inactive,inactive,inactive,inactive,inactive,inactive,inactive,inactive,inactive,inactive,–,inactive,inactive,–,–
CN(C)C(=O)Cl,inactive,inactive,inactive,inactive,inactive,inactive,45.7 µM (active) and inactive,inactive,inactive,inactive,inactive,inactive,inactive,inactive,inactive,–,inactive,–,–,–
Oc1c(Br)cc(Br)cc1Br,inactive,inactive,inactive,inactive,inactive,inactive,inactive,inactive,inactive,–,inactive,inactive,–,inactive,inactive,–,inactive,inactive,–,–
Cc1cc(-c2cc(C)c(N)c(C)c2)cc(C)c1N,inactive,inactive,inactive,inactive,inactive,–,inactive,–,inactive,2.11 µM (active) and inactive,inactive,inactive,–,inactive,inactive,inactive,–,–,inactive,inactive
O=C(O)CCCOc1ccc(Cl)cc1Cl,inactive,inactive,inactive,inactive,inactive and 29.4 µM (active),inactive,–,inactive,–,inactive,inactive,–,inactive,inactive,inactive,–,–,inactive,inactive,–
Cc1ccc([N+](=O)[O-])cc1C,inactive,inactive,inactive,inactive,inactive,inactive,inactive,inactive,inactive,inactive,inactive,inactive,inactive,inactive,–,–,inactive,inactive,–,–
CC(C)(C)C(=O)Cl,inactive,inactive,inactive,inactive,–,inactive,inactive,inactive,inactive,inactive,inactive,–,–,inactive,–,inactive,inactive,inactive,inactive,inactive
N#CS,inactive,inactive,inactive,inactive,inactive,inactive,–,inactive,inactive,inactive,inactive,inactive,inactive,inactive,inactive,inactive,inactive,inactive,inactive,inactive
CCOP(=O)(OCC)SCCSCC,inactive,inactive,inactive,inactive,inactive,inactive,inactive,inactive,inactive,inactive,inactive,inactive,inactive,inactive,inactive,–,inactive,inactive,–,inactive
O=[N+]([O-])/C=C/c1ccccc1,17.5 µM (active) and 27.3 µM (active),inactive,inactive,inactive,inactive,inactive,inactive,–,inactive,inactive,inactive,–,inactive,inactive,inactive,inactive,–,inactive,inactive,–
CCCCCCCCCCCC(=O)O,inactive,inactive,inactive,inactive,inactive,inactive,inactive,inactive,inactive,inactive,inactive,inactive,inactive,inactive,inactive,–,inactive,inactive,–,–
CC(Cl)(Cl)C(=O)O,inactive,inactive,inactive,inactive,inactive,inactive,–,–,inactive,inactive,inactive,inactive,inactive,inactive,–,–,inactive,inactive,–,–
